Paper PMC4336329 (PLoS ONE, 2015)
Screen size: about 310,000 compounds; about 14,000 (4.5%) showed an effect of 50% or more. The effect is printed as a negative number. Only a selection was taken, and strong results are over-represented in it overall.

These compounds were tested against human ether-à-go-go-related gene (hERG) potassium channel (human, UniProt Q12809) (assay: primary screen, population patch clamp on CHO cells stably expressing hERG; higher = less effect of the substance).
Protocol: Briefly, Chinese hamster ovary (CHO) cells stably expressing the hERG channel were dislodged from tissue culture flasks and dispensed into PPC plates. […] During the recording, background leak currents were estimated by a 100 ms step to -80 mV from an initial holding potential of -70 mV and subtracted from the subsequent current measurement. The campaign was conducted in two phases using slight differences in recording protocol. In the first phase, the initial voltage pulse used a 100 ms step to -30 mV from a holding potential of -70 mV, a 2 s conditioning step to +25 mV, and a 2 s test step to -30 mV. During the second phase of the screen, the potential during the conditioning step was raised to +45 mV. In both phases of the campaign, a secondary voltage pulse was applied using the same parameters as the second phase initial pulse. The initial and secondary pulses were applied in the absence of compound, and upon application of 1 μM and 10 μM test concentrations. […]
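Also: peak tail current of the secondary pulse compared with the same well before compound.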

Chain of human ether-à-go-go-related gene (hERG) potassium channel (Q12809 whole entry, looked up): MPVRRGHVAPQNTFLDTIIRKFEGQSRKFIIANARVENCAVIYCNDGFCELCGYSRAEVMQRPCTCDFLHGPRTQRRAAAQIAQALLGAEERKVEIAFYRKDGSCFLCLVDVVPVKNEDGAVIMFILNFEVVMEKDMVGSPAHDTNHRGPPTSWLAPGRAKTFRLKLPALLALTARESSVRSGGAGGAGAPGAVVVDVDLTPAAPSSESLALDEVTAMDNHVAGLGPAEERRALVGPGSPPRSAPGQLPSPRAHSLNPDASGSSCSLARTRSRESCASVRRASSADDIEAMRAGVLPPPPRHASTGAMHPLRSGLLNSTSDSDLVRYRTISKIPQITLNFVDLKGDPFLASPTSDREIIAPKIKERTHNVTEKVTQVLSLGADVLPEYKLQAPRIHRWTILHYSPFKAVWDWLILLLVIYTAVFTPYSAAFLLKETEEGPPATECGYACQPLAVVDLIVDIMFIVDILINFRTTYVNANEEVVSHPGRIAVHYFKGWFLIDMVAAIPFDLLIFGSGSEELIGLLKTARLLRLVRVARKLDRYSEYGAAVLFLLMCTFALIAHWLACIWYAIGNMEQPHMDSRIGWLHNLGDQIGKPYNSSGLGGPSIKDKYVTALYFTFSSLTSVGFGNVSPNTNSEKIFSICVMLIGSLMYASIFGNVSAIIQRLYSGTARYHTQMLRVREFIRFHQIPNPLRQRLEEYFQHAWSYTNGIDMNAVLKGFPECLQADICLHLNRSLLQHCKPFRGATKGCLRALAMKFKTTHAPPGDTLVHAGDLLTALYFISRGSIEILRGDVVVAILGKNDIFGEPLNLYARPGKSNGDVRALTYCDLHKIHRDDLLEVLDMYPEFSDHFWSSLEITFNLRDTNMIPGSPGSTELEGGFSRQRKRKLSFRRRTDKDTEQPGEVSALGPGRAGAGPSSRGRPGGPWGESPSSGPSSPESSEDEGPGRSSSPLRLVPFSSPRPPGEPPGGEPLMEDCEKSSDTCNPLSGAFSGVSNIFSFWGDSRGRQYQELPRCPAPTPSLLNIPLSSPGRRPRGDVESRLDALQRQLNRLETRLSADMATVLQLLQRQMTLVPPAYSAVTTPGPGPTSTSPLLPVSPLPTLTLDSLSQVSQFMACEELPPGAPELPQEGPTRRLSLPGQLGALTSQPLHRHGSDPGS

**Q.** `Cc1c(C)n2c(SCC(=O)NCc3ccc4c(c3)OCO4)nnc2[nH]c1=O` was tested. Which “hERG current change (%, negative = inhibition) at 10uM” value did it give?
**A.** 7.88%

**Q.** `O=C(O)c1cn(-c2ccccc2)nc1-c1cccnc1` was tested. Which “hERG current change (%, negative = inhibition) at 10uM” value did it give?
**A.** -1.94%

**Q.** Which “hERG current change (%, negative = inhibition) at 10uM” value does the source give for `O=C1NC2NC(=O)N([N+](=O)[O-])C2N1` (stereo not drawn) here?
**A.** 14.6%

**Q.** With `CCN(CC)c1ccc(C(=O)N2CCN(Cc3ccccc3)CC2)cc1` as the compound, how does the “hERG current change (%, negative = inhibition) at 10uM” value read?
**A.** -37.8%

**Q.** How did the “hERG current change (%, negative = inhibition) at 10uM” value turn out when `CN(C)CC(O)COc1ccc(C(C)(C)c2ccc(OCC(O)CN(C)C)cc2)cc1.Cl` (stereo not drawn) was run?
**A.** 12.5%

**Q.** With `CN(C)CCCNCCCNC(=O)/C(=N\O)c1ccccc1` as the compound, how does the “hERG current change (%, negative = inhibition) at 10uM” value read?
**A.** 6.64%

**Q.** `CC(C)C[NH+]=c1cc(-c2ccccc2)oc2ccc(Cl)cc12.F[B-](F)(F)F` was tested. Which “hERG current change (%, negative = inhibition) at 10uM” value did it give?
**A.** -87.4%

**Q.** `Cn1c(CCN2CCCC2)nc2cc(NS(=O)(=O)c3ccccc3)ccc21` was tested. Which “hERG current change (%, negative = inhibition) at 10uM” value did it give?
**A.** -40.9%

**Q.** Which “hERG current change (%, negative = inhibition) at 10uM” value does the source give for `CC1=NN(C(=O)c2ccc(Cn3nc(C)c([N+](=O)[O-])c3C)cc2)C(O)(C(F)(F)F)C1` (stereo not drawn) here?
**A.** -28.8%

**Q.** For `CCCCc1nc2ccccc2c(N)c1CCC.O=C(O)c1cc([N+](=O)[O-])ccc1Cl`, which “hERG current change (%, negative = inhibition) at 10uM” value is on record?
**A.** -66.4%

**Q.** How did the “hERG current change (%, negative = inhibition) at 10uM” value turn out when `Cc1ccccc1OCC(=O)NNC(=O)C1CCN(c2ncnc3sc(C)c(C)c23)CC1` was run?
**A.** -19.3%

**Q.** For `O=C(CN1C2CCCC1CC(NC(=O)c1ccco1)C2)Nc1ccccc1` (stereo not drawn), which “hERG current change (%, negative = inhibition) at 10uM” value is on record?
**A.** -45.2%

**Q.** With `Cc1sc2ncnc(SCC(=O)N3CCN(C(=O)c4ccco4)CC3)c2c1C` as the compound, how does the “hERG current change (%, negative = inhibition) at 10uM” value read?
**A.** -70.1%

**Q.** Which “hERG current change (%, negative = inhibition) at 10uM” value does the source give for `Cc1cccc(-c2nnc(SCc3nc4ccccc4[nH]3)n2Cc2ccco2)c1` here?
**A.** -48.8%

**Q.** How did the “hERG current change (%, negative = inhibition) at 10uM” value turn out when `Cc1ccc(O)c(NC(=O)C2CC(c3ccc(F)cc3)=NO2)c1` (stereo not drawn) was run?
**A.** -3.98%

**Q.** Which “hERG current change (%, negative = inhibition) at 10uM” value does the source give for `CCN(Cc1ccccc1)S(=O)(=O)c1cc(C(=O)NCC2CCCCC2)ccc1OC` here?
**A.** -9.52%

**Q.** For `CC(C(=O)N1CCc2ccccc21)N1CCN(Cc2ccccc2)CC1` (stereo not drawn), which “hERG current change (%, negative = inhibition) at 10uM” value is on record?
**A.** -34%

**Q.** For `O=C(CN1CCN(c2ccc(F)cc2)CC1)NCc1ccc(Cl)cc1`, which “hERG current change (%, negative = inhibition) at 10uM” value is on record?
**A.** -62.7%

**Q.** For `CCC1CCCCN1CCCNC(=O)C1CCCN(c2nn3c(=O)cc(C)nc3s2)C1` (stereo not drawn), which “hERG current change (%, negative = inhibition) at 10uM” value is on record?
**A.** 12.2%

**Q.** Which “hERG current change (%, negative = inhibition) at 10uM” value does the source give for `Cc1ccc(SCC(=O)Nc2ccc(N3CCN(c4ccccc4)CC3)c(F)c2)cc1` here?
**A.** 10.3%

**Q.** How did the “hERG current change (%, negative = inhibition) at 10uM” value turn out when `O=c1c2[nH]c3ccccc3c2ncn1CCCn1ccnc1` was run?
**A.** -41.8%

**Q.** `Cc1nnc2c(NC(C)C)nc3ccccc3n12` was tested. Which “hERG current change (%, negative = inhibition) at 10uM” value did it give?
**A.** -26.8%

**Q.** With `CCCC(C)NC(=O)/C=C/c1cccc([N+](=O)[O-])c1` (stereo not drawn) as the compound, how does the “hERG current change (%, negative = inhibition) at 10uM” value read?
**A.** -7.16%

**Q.** For `Cc1ccccc1NC(=O)NCC1CCN(Cc2cccc(Cl)c2)CC1`, which “hERG current change (%, negative = inhibition) at 10uM” value is on record?
**A.** -60%

**Q.** For `CC1CN(CCCCSc2ccccc2)CC(C)O1.Cl` (stereo not drawn), which “hERG current change (%, negative = inhibition) at 10uM” value is on record?
**A.** -8.71%

**Q.** With `Cc1ccc2cc(CN(CCN3CCCC3)C(=O)Nc3ccc(F)cc3)c(=O)[nH]c2c1C` as the compound, how does the “hERG current change (%, negative = inhibition) at 10uM” value read?
**A.** -70.7%

**Q.** `COc1ccc(OC)c(CNc2nc3ccccc3n2CCN2CCCCC2)c1` was tested. Which “hERG current change (%, negative = inhibition) at 10uM” value did it give?
**A.** -72.4%

**Q.** For `COc1ccc(-c2nc(C(=O)NCC3CCCO3)cc3c2[nH]c2ccccc23)cc1` (stereo not drawn), which “hERG current change (%, negative = inhibition) at 10uM” value is on record?
**A.** -2.81%

**Q.** `Cc1ccc(C(C)C)c(OCCN(C)C)c1.O=C(O)C(=O)O` was tested. Which “hERG current change (%, negative = inhibition) at 10uM” value did it give?
**A.** -5.47%

**Q.** For `Cc1ccc(NC(=O)C(=O)NCc2ccc(/C=N/NC(=O)c3c(C)nc4cc(C)ccn34)o2)cc1`, which “hERG current change (%, negative = inhibition) at 10uM” value is on record?
**A.** -64%

**Q.** For `Fc1ccccc1CNc1ccc(Cl)c(Cl)c1`, which “hERG current change (%, negative = inhibition) at 10uM” value is on record?
**A.** 9.9%

**Q.** For `Cc1ccc(S(=O)(=O)N2CCC(=O)N(CCOC(=O)Nc3cccc(Cl)c3)CC2)cc1`, which “hERG current change (%, negative = inhibition) at 10uM” value is on record?
**A.** -65.7%

**Q.** Which “hERG current change (%, negative = inhibition) at 10uM” value does the source give for `C/C(=N\N1CCN(C2c3ccccc3-c3ccccc32)CC1)c1cccnc1` here?
**A.** -2.47%

**Q.** For `CCOc1ccccc1NC(=O)NNS(=O)(=O)c1cc(C)ccc1C`, which “hERG current change (%, negative = inhibition) at 10uM” value is on record?
**A.** 6.71%

**Q.** `COc1cc2c(cc1NC(=O)c1cc(-c3cccnc3)nc3ccc(C)cc13)oc1ccccc12` was tested. Which “hERG current change (%, negative = inhibition) at 10uM” value did it give?
**A.** 8.86%

**Q.** For `COc1ccc2c(-c3ccccc3)cc(SCC(=O)N(C)C)nc2c1`, which “hERG current change (%, negative = inhibition) at 10uM” value is on record?
**A.** -22.9%

**Q.** How did the “hERG current change (%, negative = inhibition) at 10uM” value turn out when `CCN(CC(=O)NCc1ccc(Cl)cc1)C(=O)c1oc2ccccc2c1C` was run?
**A.** -54.5%

**Q.** Which “hERG current change (%, negative = inhibition) at 10uM” value does the source give for `FC(F)Oc1ccc(NC(=S)NCC2COc3ccccc3O2)cc1` (stereo not drawn) here?
**A.** -5.83%

**Q.** With `Cc1cc(/C=C2/C(=N)N3C(=NC2=O)SN=C3S(C)(=O)=O)c(C)n1-c1ccccc1` as the compound, how does the “hERG current change (%, negative = inhibition) at 10uM” value read?
**A.** 0.917%

**Q.** `CN(C)C(C)(C)C#CC(O)(c1ccccc1)c1ccccc1` was tested. Which “hERG current change (%, negative = inhibition) at 10uM” value did it give?
**A.** -26.6%

**Q.** Which “hERG current change (%, negative = inhibition) at 10uM” value does the source give for `CCCN1CNC(=S)N(CCc2ccccc2)C1` here?
**A.** 8.83%

**Q.** `CCOC(=O)C(CCCOc1ccccc1C)C(=O)OCC` was tested. Which “hERG current change (%, negative = inhibition) at 10uM” value did it give?
**A.** 6.43%
